Calls of active or inactive are those of the source.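 How the source made its calls: active means any rise in protein melting temperature, meaning a thermal shift above zero; inactive means the rest.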
target: Luciferin 4-monooxygenase (Photinus pyralis) (UniProt P08659); assay: Thermal Shift Assay for Inhibitors of FLuc (Firefly Luciferase, Photinus pyralis) in Presence of ATP; conditions: Purified FLuc with ATP, SYPRO Orange thermal shift; at 200 µM; hits give high values
Text: Firefly (Photinus pyralis) luciferase (FLuc) is widely used as a reporter in biological assays. […] In order to determine if FLuc thermal stabilization parallels inhibitor potency, a fluorescence-based thermal denaturation assay was developed in this present study. An environmentally sensitive fluorescence dye, SYPRO Orange (Invitrogen, presently Life Technologies) was utilized to monitor the fluorescence change as a function of temperature. The dye preferentially binds to the hydrophobic regions of the protein, and its high signal-to-noise ratio, large Stokes shift and high excitation wavelength make it ideal for thermal shift application. In this assay, the melting temperature (Tm) (the inflection point of the protein melt transition) was assessed for each sample tested. Differences in the Tm between controls and compound-containing samples were determined (the thermal shift or delta Tm), and compounds were ranked by the degree of their thermal shift at the top concentration (200 uM). […] FLuc catalyzes light production in bioluminescent organisms. The reaction requires luciferin, ATP and O2 as substrate, and it includes the formation of a luciferyl-AMP intermediate and the subsequent production of light, AMP, oxyluciferin and CO2. In this study, PTC124 and analogues were evaluated for their potential to stabilize FLuc in the absence and presence of ATP. This particular BioAssay is in the presence of ATP. See related BioAssay "Thermal Shift Assay for Inhibitors of FLuc (Firefly Luciferase, Photinus pyralis) in the Absence of ATP" See [6] for more details on this assay and related studies. Welch, et al. PTC124 targets genetic disorders caused by nonsense mutations. Nature 447 (2007) 87-91. D.S. Auld, N. Thorne, W.F. Maguire, and J. Inglese, Mechanism of PTC124 activity in cell-based luciferase assays of nonsense codon suppression. Proc Natl Acad Sci U S A 106 (2009) 3585-90. D.S. Auld, N. Thorne, D.T. Nguyen, and J. Inglese, A specific mechanism for nonspecific activation in reporter-gene assays. ACS Chem Biol 3 (2008) 463-70. [4]F.H. Niesen, H. Berglund, and M. Vedadi, The use of differential scanning fluorimetry to detect ligand interactions that promote protein stability. Nat Protoc 2 (2007) 2212-21. J.R. de Wet, K.V. Wood, M. DeLuca, D.R. Helinski, and S. Subramani, Firefly luciferase gene: structure and expression in mammalian cells. Mol Cell Biol 7 (1987) 725-37. Auld, et al. Molecular Basis for the High Affinity Binding and Stabilization of Firefly Luciferase by PTC124. Proc Natl Acad Sci U S A, accepted.
Assay Protocol: 1.8 uM FLuc was tested in Tris-acetate buffer (pH 7.6) or phosphate buffer saline (pH 7.4). ATP final concentration was 2 mM. Compounds were tested at 200 uM. Data was captured on an iQ5 Real Time PCR Detection system (Bio-Rad) using a temperature range from 20 to 95C in increments of 1C and a ramping rate of 0.1C/s. Fluorescence intensity changes (Ex 490/Em 575 nm) were monitored with a charge-coupled device (CCD) camera. Buffer: 50 mM Tris-acetate, pH 7.6 (with or without 2 mM ATP); 1X PBS, pH 7.4 (with or without 2 mM ATP)

Luciferin 4-monooxygenase (Photinus pyralis), sequence (P08659 whole entry, looked up): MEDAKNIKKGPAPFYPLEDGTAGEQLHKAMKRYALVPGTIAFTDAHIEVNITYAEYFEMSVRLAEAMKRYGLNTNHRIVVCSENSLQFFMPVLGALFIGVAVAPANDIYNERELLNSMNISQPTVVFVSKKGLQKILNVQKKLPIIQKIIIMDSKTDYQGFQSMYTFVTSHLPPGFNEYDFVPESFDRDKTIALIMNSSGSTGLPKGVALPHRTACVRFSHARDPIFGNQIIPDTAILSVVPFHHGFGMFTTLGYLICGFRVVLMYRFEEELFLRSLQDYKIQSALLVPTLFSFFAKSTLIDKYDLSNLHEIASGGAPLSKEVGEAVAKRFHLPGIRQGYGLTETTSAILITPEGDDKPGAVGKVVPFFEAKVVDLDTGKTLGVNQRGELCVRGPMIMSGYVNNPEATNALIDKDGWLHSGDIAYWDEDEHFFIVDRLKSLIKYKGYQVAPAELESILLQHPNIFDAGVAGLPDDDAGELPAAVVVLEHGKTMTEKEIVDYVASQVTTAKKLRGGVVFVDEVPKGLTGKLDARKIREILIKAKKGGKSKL

Thermal shift (delta Tm), active:
O=C(O)c1cccc(-c2noc(-c3ccccc3F)n2)c1 13.1 C, NC(=O)c1ccccc1-c1noc(-c2ccccc2F)n1 3.72 C, Fc1ccccc1-c1nc(-c2cccc(-c3nn[nH]n3)c2)no1 6.04 C, NC(=O)c1cccc(-c2noc(-c3ccccc3F)n2)c1 6.12 C, O=C(O)c1ccc(-c2noc(-c3ccccc3F)n2)cc1 11.6 C, O=C(O)c1ccccc1-c1noc(-c2ccccc2F)n1 5.48 C, Nc1ncnc2c1ncn2[C@@H]1O[C@H](COP(=O)(O)OC(=O)c2cccc(-c3noc(-c4ccccc4F)n3)c2)[C@@H](O)[C@H]1O 12.6 C, O=C(O)c1cccc(-c2noc(-c3cccc(Cl)c3)n2)c1 11.8 C

— PubChem BioAssay AID2228 (National Center for Advancing Translational Sciences (NCATS), 2010)
